The whole screen tested about 5,500 compounds, of which about 2,000 (36%) were called active. Roughly 18% stayed inconclusive and do not appear here. Rule as the data show it: active = normalized growth mostly below about 0.91 (no sharp cut-off); inconclusive = no clear call, values can overlap the other calls; inactive = mostly above about 0.92. Some of the results follow.
Experiment: chemical genetic growth profiling, strain panel (AID 1159580);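 also: tested at 20 µM; growth read once vehicle control cultures reached saturation at 30 °C; 1 = growth at the plate median or of vehicle wells; lower values mean less growth of the strain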
Settings: S. cerevisiae deletion strains, growth OD

Measured: normalized growth

O=C(O)CSCc1ccccc1
inactive: locus YAL013W, strain DEP1, active compounds read low 1.01 | locus YBR229C, strain ROT2, active compounds read low 1 | locus YCL061C, strain MRC1, active compounds read low 0.991 | locus YDL101C, strain DUN1, active compounds read low 1.02 | locus YDL134C, strain PPH21, active compounds read low 0.986 | locus YDR150W, strain NUM1, active compounds read low 0.98 | locus YEL061C, strain CIN8, active compounds read low 1.01 | locus YGR078C, strain PAC10, active compounds read low 0.976 | locus YHR030C, strain SLT2, active compounds read low 1.07 | locus YHR087W, strain rtc3, active compounds read low 0.99 | locus YJR043C, strain POL32, active compounds read low 1.03 | locus YJR075W, strain HOC1, active compounds read low 0.971 | locus YLR039C, strain RIC1, active compounds read low 1.07 | locus YLR058C, strain SHM2 (second series), active compounds read low 0.993 | locus YLR085C, strain ARP6, active compounds read low 1.03 | locus YLR262C, strain YPT6, active compounds read low 1.04 | locus YML094W, strain GIM5, active compounds read low 1.03 | locus YMR219W, strain ESC1, active compounds read low 0.997 | locus YMR263W, strain SAP30, active compounds read low 1 | locus YNL128W, strain TEP1, active compounds read low 0.986 | locus YNL153C, strain GIM3, active compounds read low 0.997 | locus YNL298W, strain CLA4 (second series), active compounds read low 1.05 | locus YNL322C, strain KRE1, active compounds read low 0.991 | locus YNR030W, strain Alg12, active compounds read low 1.02 | locus YPL055C, strain LGE1, active compounds read low 0.958 | locus YPL241C, strain CIN2, active compounds read low 1 | locus YPR135W, strain CTF4, active compounds read low 0.976

Reference: PubChem BioAssay AID1159580 (chemical genetic matrix, 2015)
